The text below walks through data of ChEMBL document CHEMBL2218924, “A broad activity screen in support of a chemogenomic map for kinase signalling research and drug discovery” (Biochem J, 2013).

Structures are written as SMILES.

Experiment [1] has as its target Tyrosine-protein kinase SYK (Homo sapiens) (UniProt P43405). The following applies: at 10 µM.
For experiment [2], the target named is T1, Mitogen-activated protein kinase kinase kinase 7 (Homo sapiens) (UniProt O43318).
T1 sequence (whole entry): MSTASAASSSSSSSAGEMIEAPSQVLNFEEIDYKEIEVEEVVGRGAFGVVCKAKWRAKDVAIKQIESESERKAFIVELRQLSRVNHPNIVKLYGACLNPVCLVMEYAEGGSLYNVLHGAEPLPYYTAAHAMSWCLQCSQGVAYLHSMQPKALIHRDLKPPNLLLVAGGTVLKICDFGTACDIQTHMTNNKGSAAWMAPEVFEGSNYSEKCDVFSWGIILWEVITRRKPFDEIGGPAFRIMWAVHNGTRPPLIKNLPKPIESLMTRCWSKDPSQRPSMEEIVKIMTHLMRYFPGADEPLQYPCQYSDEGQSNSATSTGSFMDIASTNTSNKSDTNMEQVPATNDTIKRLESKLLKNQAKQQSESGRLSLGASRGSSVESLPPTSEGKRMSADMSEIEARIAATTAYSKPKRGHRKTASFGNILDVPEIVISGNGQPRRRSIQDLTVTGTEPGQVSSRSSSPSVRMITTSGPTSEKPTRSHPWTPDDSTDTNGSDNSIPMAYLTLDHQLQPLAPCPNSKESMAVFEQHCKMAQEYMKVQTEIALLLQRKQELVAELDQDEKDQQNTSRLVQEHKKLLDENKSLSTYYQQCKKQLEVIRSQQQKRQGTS
The following applies: at 1 µM.

Experiment [3] deals with T1, Mitogen-activated protein kinase kinase kinase 7 (Homo sapiens). The following applies: at 10 µM.
Experiment [4] has as its target T2, Serine/threonine-protein kinase TAO1 (Homo sapiens) (UniProt Q7L7X3).
T2 sequence (whole entry): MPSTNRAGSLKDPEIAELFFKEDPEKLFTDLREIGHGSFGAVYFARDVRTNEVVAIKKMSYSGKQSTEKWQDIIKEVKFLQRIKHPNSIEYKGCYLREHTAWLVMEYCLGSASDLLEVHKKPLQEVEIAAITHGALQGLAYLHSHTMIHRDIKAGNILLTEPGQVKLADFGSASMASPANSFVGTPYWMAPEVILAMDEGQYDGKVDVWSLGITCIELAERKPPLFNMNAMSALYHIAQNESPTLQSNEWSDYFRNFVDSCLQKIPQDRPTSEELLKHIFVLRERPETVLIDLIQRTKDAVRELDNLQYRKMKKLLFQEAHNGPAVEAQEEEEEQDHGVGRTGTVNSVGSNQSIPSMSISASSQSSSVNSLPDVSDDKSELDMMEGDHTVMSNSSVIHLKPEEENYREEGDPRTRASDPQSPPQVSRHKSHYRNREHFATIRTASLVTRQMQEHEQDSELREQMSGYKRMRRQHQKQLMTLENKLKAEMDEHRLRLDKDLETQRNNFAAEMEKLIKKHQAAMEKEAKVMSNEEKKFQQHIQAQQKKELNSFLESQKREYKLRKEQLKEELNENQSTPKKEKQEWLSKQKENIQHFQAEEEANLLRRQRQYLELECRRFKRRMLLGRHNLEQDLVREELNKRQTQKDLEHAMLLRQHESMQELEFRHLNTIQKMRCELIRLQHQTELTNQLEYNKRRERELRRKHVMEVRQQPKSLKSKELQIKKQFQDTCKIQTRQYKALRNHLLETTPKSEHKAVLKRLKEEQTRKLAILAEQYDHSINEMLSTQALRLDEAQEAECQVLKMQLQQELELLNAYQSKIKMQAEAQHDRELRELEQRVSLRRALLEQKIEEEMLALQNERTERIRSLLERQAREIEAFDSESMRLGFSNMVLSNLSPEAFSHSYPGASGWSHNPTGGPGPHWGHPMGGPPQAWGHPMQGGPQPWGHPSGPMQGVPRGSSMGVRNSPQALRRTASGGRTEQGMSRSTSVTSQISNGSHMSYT
The following applies: at 1 µM.

Experiment [5] addresses T2, Serine/threonine-protein kinase TAO1 (Homo sapiens). As to conditions: at 10 µM.
Experiment [6] has as its target T3, Serine/threonine-protein kinase TAO2 (Homo sapiens) (UniProt Q9UL54).
T3 sequence (whole entry): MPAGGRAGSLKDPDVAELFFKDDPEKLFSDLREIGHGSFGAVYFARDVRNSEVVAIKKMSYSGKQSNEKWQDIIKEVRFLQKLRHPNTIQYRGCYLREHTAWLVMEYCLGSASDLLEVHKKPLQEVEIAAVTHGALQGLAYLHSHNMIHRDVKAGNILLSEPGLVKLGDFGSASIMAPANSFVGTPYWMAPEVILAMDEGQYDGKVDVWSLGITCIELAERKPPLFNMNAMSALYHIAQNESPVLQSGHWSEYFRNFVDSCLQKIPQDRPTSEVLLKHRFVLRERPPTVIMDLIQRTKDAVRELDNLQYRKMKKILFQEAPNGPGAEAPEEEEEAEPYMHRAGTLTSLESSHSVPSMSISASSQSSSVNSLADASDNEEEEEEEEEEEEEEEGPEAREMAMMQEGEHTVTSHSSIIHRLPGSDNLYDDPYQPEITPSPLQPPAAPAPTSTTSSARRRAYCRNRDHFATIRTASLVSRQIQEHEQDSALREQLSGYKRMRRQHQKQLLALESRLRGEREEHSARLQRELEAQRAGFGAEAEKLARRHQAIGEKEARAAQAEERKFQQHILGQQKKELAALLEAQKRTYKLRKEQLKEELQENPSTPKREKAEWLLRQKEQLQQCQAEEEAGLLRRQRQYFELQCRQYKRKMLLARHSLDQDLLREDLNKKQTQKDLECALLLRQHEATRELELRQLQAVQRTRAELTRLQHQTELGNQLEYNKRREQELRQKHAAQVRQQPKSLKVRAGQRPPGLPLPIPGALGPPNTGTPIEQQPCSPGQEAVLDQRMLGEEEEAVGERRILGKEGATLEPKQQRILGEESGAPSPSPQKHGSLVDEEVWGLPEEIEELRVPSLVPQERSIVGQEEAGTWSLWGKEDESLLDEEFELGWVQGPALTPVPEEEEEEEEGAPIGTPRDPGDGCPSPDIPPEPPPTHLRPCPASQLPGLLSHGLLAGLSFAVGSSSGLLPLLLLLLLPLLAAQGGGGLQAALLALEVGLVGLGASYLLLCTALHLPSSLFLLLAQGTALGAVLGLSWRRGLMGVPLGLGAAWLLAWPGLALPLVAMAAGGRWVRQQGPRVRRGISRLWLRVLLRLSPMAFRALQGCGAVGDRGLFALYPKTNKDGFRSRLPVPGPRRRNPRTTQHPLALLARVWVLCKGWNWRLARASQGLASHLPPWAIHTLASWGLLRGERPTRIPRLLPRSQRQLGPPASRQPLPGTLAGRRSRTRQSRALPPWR
The following applies: at 1 µM.

Experiment [7] deals with T3, Serine/threonine-protein kinase TAO2 (Homo sapiens). As to conditions: at 10 µM.
Experiment [8] has as its target T4, Serine/threonine-protein kinase TAO3 (Homo sapiens) (UniProt Q9H2K8).
T4 sequence (whole entry): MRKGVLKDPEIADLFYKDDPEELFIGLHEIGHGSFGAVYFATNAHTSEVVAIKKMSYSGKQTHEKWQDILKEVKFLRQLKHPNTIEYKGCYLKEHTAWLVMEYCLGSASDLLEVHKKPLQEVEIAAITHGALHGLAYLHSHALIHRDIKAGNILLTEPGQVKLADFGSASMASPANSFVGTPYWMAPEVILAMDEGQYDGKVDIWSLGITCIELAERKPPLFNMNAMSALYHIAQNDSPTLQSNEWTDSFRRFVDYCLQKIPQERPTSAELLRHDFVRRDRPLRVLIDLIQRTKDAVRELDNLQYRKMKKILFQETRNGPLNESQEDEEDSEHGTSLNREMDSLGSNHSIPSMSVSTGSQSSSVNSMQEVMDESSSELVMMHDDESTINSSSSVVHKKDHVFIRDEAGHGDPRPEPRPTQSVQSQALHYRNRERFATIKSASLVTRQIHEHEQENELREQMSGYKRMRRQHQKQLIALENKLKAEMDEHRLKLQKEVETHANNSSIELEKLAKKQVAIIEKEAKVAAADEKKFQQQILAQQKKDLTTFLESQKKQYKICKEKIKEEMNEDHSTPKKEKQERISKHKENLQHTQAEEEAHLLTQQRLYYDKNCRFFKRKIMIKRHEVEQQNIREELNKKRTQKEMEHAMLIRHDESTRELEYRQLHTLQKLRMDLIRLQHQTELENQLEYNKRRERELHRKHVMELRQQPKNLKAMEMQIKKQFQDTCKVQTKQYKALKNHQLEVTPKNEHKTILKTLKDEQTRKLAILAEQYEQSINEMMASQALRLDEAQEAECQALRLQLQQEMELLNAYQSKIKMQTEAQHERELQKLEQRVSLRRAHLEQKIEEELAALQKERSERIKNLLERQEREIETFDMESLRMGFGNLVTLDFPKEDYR
As to conditions: at 1 µM.

Experiment [9] addresses T4, Serine/threonine-protein kinase TAO3 (Homo sapiens). As to conditions: at 10 µM.
Experiment [10] addresses T5, Serine/threonine-protein kinase TBK1 (Homo sapiens) (UniProt Q9UHD2).
T5 sequence (whole entry): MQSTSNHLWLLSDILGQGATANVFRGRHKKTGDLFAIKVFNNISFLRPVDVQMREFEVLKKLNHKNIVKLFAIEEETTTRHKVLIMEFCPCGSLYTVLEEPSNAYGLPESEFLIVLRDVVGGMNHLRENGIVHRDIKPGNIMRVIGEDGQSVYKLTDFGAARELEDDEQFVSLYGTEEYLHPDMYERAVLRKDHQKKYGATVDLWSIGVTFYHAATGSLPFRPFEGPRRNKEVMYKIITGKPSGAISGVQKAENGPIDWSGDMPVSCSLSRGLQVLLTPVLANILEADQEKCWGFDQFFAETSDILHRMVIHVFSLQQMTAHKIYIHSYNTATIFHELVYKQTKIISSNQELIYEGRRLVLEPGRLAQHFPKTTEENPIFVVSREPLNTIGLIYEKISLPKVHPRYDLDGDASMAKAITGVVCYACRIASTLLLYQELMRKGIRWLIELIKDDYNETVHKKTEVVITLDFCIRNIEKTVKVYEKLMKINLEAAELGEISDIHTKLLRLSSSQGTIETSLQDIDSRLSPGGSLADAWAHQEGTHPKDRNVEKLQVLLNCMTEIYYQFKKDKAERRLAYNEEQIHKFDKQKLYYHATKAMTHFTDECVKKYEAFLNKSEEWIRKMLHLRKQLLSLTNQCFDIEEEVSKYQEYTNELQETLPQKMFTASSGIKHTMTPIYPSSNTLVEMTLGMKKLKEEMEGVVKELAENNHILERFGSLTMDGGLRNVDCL
As to conditions: at 1 µM.

As to `O=c1cc(-c2cccc3c2Sc2ccccc2S3)oc(N2CCOCC2)c1`, the residual activity in experiment [1] came to 90%; in experiment [2] it was 101%; in experiment [3], 89%; in experiment [4], 107%; in experiment [5], 80%; in experiment [6], 93%. For the same molecule, the residual activity in experiment [7] came out at 90%; in experiment [8] it was 94%; in [9], 82%; in experiment [10], 99%.
